From PubChem BioAssay AID1159580 (chemical genetic matrix, 2015)
“And” between values parts separate entries of the source, which are not always exact repeats. Equal entries are not always repeated. The whole screen tested about 5,500 compounds, of which about 2,000 (36%) were called active. Not shown: some 18% with an inconclusive outcome. Rule as the data show it: active = normalized growth mostly below about 0.91 (no sharp cut-off); inconclusive = no clear call, values can overlap the other calls; inactive = mostly above about 0.92. Some of the results follow.

Experiment: chemical genetic growth profiling, strain panel (AID 1159580);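 also: tested at 20 µM; growth read once vehicle control cultures reached saturation at 30 °C; 1 = growth at the plate median or of vehicle wells; lower values mean less growth of the strain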
Conditions: S. cerevisiae deletion strains, growth OD

Measured: normalized growth

CC(=O)/C=C\[C@@H]1[C@@]2(C)CCCC(C)(C)C2CC[C@@]1(C)O (some centres not stated)
inactive: locus YAL013W, strain DEP1, active compounds read low 0.964 | locus YAL021C, strain ccr4, active compounds read low 0.989 | locus YAL026C, strain drs2, active compounds read low 0.971 | locus YAL030W, strain snc1, active compounds read low 0.974 | locus YBL061C, strain skt5, active compounds read low 0.983 | locus YBR009C, strain hhf1, active compounds read low 0.971 | locus YBR021W, strain FUR4, active compounds read low 0.99 | locus YBR023C, strain chs3, active compounds read low 0.977 | locus YBR171W, strain sec66, active compounds read low 0.96 | locus YBR229C, strain ROT2, active compounds read low 0.946 | locus YBR231C, strain swc5, active compounds read low 0.988 | locus YBR279W, strain paf1, active compounds read low 0.966 | locus YCL011C, strain gbp2, active compounds read low 0.966 | locus YCL016C, strain dcc1, active compounds read low 0.988 | locus YCL029C, strain bik1, active compounds read low 0.985 | locus YCL061C, strain MRC1, active compounds read low 0.988 | locus YCL069W, strain vba3, active compounds read low 0.949 | locus YCR088W, strain abp1, active compounds read low 0.986 | locus YDL005C, strain med2, active compounds read low 0.971 | locus YDL035C, strain GPR1, active compounds read low 0.963 | locus YDL040C, strain nat1, active compounds read low 0.983 | locus YDL074C, strain BRE1, active compounds read low 0.901 | locus YDL101C, strain DUN1, active compounds read low 0.952 | locus YDL134C, strain PPH21, active compounds read low 0.964 | locus YDL185W, strain tfp1, active compounds read low 0.966 | locus YDL192W, strain arf1, active compounds read low 0.98 | locus YDR001C, strain nth1, active compounds read low 0.967 | locus YDR069C, strain doa4, active compounds read low 0.973 | locus YDR101C, strain arx1, active compounds read low 0.995 | locus YDR137W, strain rgp1, active compounds read low 0.902 | locus YDR150W, strain NUM1, active compounds read low 0.967 | locus YDR159W, strain sac3, active compounds read low 0.922 | locus YDR162C, strain NBP2, active compounds read low 0.843 | locus YDR195W, strain ref2 0.955 | locus YDR297W, strain sur2, active compounds read low 0.982 | locus YDR318W, strain mcm21, active compounds read low 1 | locus YDR334W, strain swr1, active compounds read low 0.946 | locus YDR335W, strain msn5, active compounds read low 0.981 | locus YDR388W, active compounds read low 0.987 | locus YDR392W, strain spt3, active compounds read low 0.842 | locus YDR502C, strain sam2, active compounds read low 0.951 | locus YEL003W, strain gim4, active compounds read low 0.976 | locus YEL037C, strain rad23, active compounds read low 0.969 | locus YEL061C, strain CIN8 (second series), active compounds read low 0.961 | locus YEL061C, strain CIN8, active compounds read low 0.968 | locus YER015W, strain faa2, active compounds read low 0.966 | locus YER016W, strain bim1, active compounds read low 0.982 | locus YER110C, active compounds read low 0.985 | locus YER111C, strain swi4, active compounds read low 0.978 | locus YER155C, strain BEM2 (second series), active compounds read low 0.982 | locus YER155C, strain BEM2, active compounds read low 0.972 | locus YER167W, strain BCK2, active compounds read low 0.989 | locus YFR010W, strain ubp6, active compounds read low 0.967 | locus YGL078C, strain dbp3, active compounds read low 0.968 | locus YGL086W, strain mad1, active compounds read low 0.996 | locus YGL167C, strain pmr1, active compounds read low 0.971 | locus YGL173C, strain kem1, active compounds read low 0.975 | locus YGL227W, strain vid30, active compounds read low 0.982 | locus YGL240W, strain doc1, active compounds read low 0.976 | locus YGL248W, strain PDE1, active compounds read low 0.969 | locus YGL253W, strain hxk2, active compounds read low 0.975 | locus YGR078C, strain PAC10, active compounds read low 0.963 | locus YGR135W, strain pre9, active compounds read low 0.922 | locus YGR229C, strain SMI1, active compounds read low 0.933 | locus YGR252W, strain gcn5, active compounds read low 1.05 | locus YHR013C, strain ard1, active compounds read low 0.964 | locus YHR027C, strain rpn1, active compounds read low 0.967 | locus YHR030C, strain SLT2, active compounds read low 0.993 and 0.958 | locus YHR079C, strain IRE1 (second series), active compounds read low 0.987 | locus YHR079C, strain IRE1, active compounds read low 0.989 | locus YHR094C, strain hxt1, active compounds read low 0.99 | locus YHR129C, strain ARP1, active compounds read low 0.975 | locus YHR142W, strain chs7, active compounds read low 0.979 | locus YHR200W, strain rpn10, active compounds read low 0.988 | locus YIL066C, strain RNR3, active compounds read low 0.953 | locus YIL073C, strain SPO22, active compounds read low 1.02 | locus YIL125W, strain kgd1, active compounds read low 0.991 | locus YIR030C, strain dcg1, active compounds read low 0.978 | locus YJL092W, strain hpr5, active compounds read low 0.98 | locus YJL095W, strain BCK1 (second series), active compounds read low 0.963 | locus YJL095W, strain BCK1, active compounds read low 0.916 and 0.981 | locus YJL115W, strain asf1, active compounds read low 0.96 | locus YJL129C, strain trk1, active compounds read low 0.957 | locus YJL134W, strain LCB3, active compounds read low 0.969 | locus YJL154C, strain vps35, active compounds read low 0.973 | locus YJL164C, strain tpk1, active compounds read low 0.997 | locus YJL166W, strain qcr8, active compounds read low 0.982 | locus YJL168C, strain set2, active compounds read low 0.976 | locus YJL187C, strain SWE1 (second series), active compounds read low 0.945 | locus YJL187C, strain SWE1, active compounds read low 0.969 | locus YJR043C, strain POL32, active compounds read low 1.03 | locus YJR066W, strain TOR1, active compounds read low 0.951
